This assay concerns Renilla luciferase (RLuc). As to the kind of experiment: residual bioluminescent signal relative to negative control without GSH; higher = less interference (more residual luciferase signal). The settings on record: screening conditions buffer. The protocol:
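Selected metal salts at 3-4 concentrations tested on purified FLuc, NLuc or RLuc in screening buffer with 0, 0.2 or 2 mM glutathione added; 10 min enzyme pre-incubation at RT, luminescence 10 min after substrate. Signal normalised to negative control without GSH (% N_VALUE); triplicate wells.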

The mark [1] stands for this setting: metal salt concentration 0.2 mM, glutathione 0 mM.
The mark [2] stands for this setting: metal salt concentration 0.2 mM, glutathione 0.2 mM.
Setting [3] is: metal salt concentration 0.2 mM, glutathione 2 mM.
Where [4] appears, read: metal salt concentration 1 mM, glutathione 0 mM.
Setting [5] is: metal salt concentration 1 mM, glutathione 0.2 mM.
The mark [6] stands for this setting: metal salt concentration 1 mM, glutathione 2 mM.

± gives the standard deviation of the averaged measurements.

Turning to `O=[N+]([O-])[O-].[Ag+]` [silver nitrate], the residual bioluminescent signal by setting is: (metal salt concentration 0.002 mM, glutathione 0 mM) 116 ± 9.8%; (metal salt concentration 0.002 mM, glutathione 0.2 mM) 109 ± 15%; (metal salt concentration 0.002 mM, glutathione 2 mM) 165 ± 28%; (metal salt concentration 0.0684 mM, glutathione 0 mM) 49.2 ± 15%; (metal salt concentration 0.0684 mM, glutathione 0.2 mM) 115 ± 7.6%; (metal salt concentration 0.0684 mM, glutathione 2 mM) 160 ± 13%. Moreover, the residual bioluminescent signal by setting is: under setting [1], 5.26 ± 2.6%; under setting [2], 119 ± 16%; under setting [3], 174 ± 13%; under setting [4], 2.52 ± 2%; under setting [5], 102 ± 13%; under setting [6], 171 ± 12%.
Consider `O=[N+]([O-])[O-].O=[N+]([O-])[O-].[Cu+2]` [copper(II) nitrate], for which the residual bioluminescent signal came to 90.5 ± 7.6% (metal salt concentration 0.1 mM, glutathione 0 mM); 101 ± 3.8% (metal salt concentration 0.1 mM, glutathione 0.2 mM); 115 ± 12% (metal salt concentration 0.1 mM, glutathione 2 mM); 79.1 ± 10% (metal salt concentration 0.132 mM, glutathione 0 mM); 88.3 ± 16% (metal salt concentration 0.132 mM, glutathione 0.2 mM); 135 ± 20% (metal salt concentration 0.132 mM, glutathione 2 mM). Further, the residual bioluminescent signal is 107 ± 14% under setting [1]; 98.8 ± 24% under setting [2]; 120 ± 19% under setting [3]; 2.29 ± 2.2% under setting [4]; 27.7 ± 5.2% under setting [5]; 122 ± 20% under setting [6].
Regarding `O=[N+]([O-])[O-].O=[N+]([O-])[O-].[Zn+2]` [zinc nitrate], the residual bioluminescent signal under setting [4] is 112 ± 18%; the residual bioluminescent signal under setting [5] was 116 ± 25%; the residual bioluminescent signal under setting [6] stood at 158 ± 11%; the residual bioluminescent signal (metal salt concentration 2.5 mM, glutathione 0 mM) is 104 ± 9.8%; the residual bioluminescent signal (metal salt concentration 2.5 mM, glutathione 0.2 mM) turned out to be 110 ± 13%; the residual bioluminescent signal (metal salt concentration 2.5 mM, glutathione 2 mM) amounted to 110 ± 6.2%. The residual bioluminescent signal was determined as 89.4 ± 5% (metal salt concentration 4.13 mM, glutathione 0 mM); 96.3 ± 13% (metal salt concentration 4.13 mM, glutathione 0.2 mM); 46.9 ± 19% (metal salt concentration 4.13 mM, glutathione 2 mM); 2.06 ± 0.69% (metal salt concentration 10 mM, glutathione 0 mM); 4.57 ± 0.79% (metal salt concentration 10 mM, glutathione 0.2 mM); 2.74 ± 2.1% (metal salt concentration 10 mM, glutathione 2 mM).

The record behind these values is the supplement of paper PMC11628255, “Interference of metal ions on the bioluminescent signal of firefly, Renilla, and NanoLuc luciferases in high-throughput screening assays” (Frontiers in Chemistry, 2024).
